Results as given in PubChem BioAssay (EPA / NIEHS).
Inconclusive results are not listed. The source holds several records for some structures; these can differ, active in one and inactive in another. Active and inactive are the calls of the source. Rule for the calls: active = hit-call score of the fitted dose curve at least 0.9, where 1 is the maximum; inconclusive = response in the unintended direction; inactive = score below 0.9.

assay: TOX21_p53_BLA_p5_viability: Viability Assessment in the Tox21 HCT-116 p53 Agonism Beta-lactamase Assay, Phase 5 (AID 2283600)
From the text: TOX21_p53_BLA_p5 is a cell-based, single-readout assay that uses HCT116, a human intestinal cell line, […] in a 1536-well plate.TOX21_p53_BLA_p5_viability is an assay readout measuring cellular ATP content and detected with CellTiter-Glo Luciferase-coupled ATP quantitation.TOX21_p53_BLA_p5_viability used a type of viability reporter where loss-of-signal activity can be used to understand changes in the cell viability. Furthermore, this assay endpoint can be referred to as a secondary readout, because this assay has produced multiple assay endpoints where this one serves a viability function. To generalize the intended target to other relatable targets, this assay endpoint is annotated to the cell cycle intended target family, where the subfamily is cytotoxicity.
Thawing Method: Place 14 mL of pre-warmed thaw medium into a 15 mL of conical tub. Remove the vial of cells to be thawed from liquid nitrogen and thaw rapidly by placing at 37C in a water bath with gentle agitation for 1-2 minutes. Decontaminate the vial by wiping with 70% ethanol before opening in a biological safety cabinet. Transfer the vial contents drop-wise into 14 mL of thaw medium in a sterile 15-mL conical tub. Centrifuge cells at 900 rpm for 4 minutes and resuspend in thaw medium. Transfer contents to the T75 tissue culture flask containing Thaw Medium and place flask in a humidified 37C/5% CO2 incubator. Switch to growth medium at first passage.Propagation Method: Aspirate medium, rinse once in DPBS, add 0.25% Trypsin/EDTA and swirl to coat the cell evenly. Add an equal volume of Growth Medium to inactivate Trypsin after 2-3 minutes incubation at 37C. Centrifuge cells at 900 rpm for 4 minutes and resuspend in growth medium. Cell should be passage or fed at least twice a week.Assay Protocol: Harvest cells from culture in growth medium and resuspend in assay medium. 2.2 Dispense 4000 cells/5 uL/well into 1536-well black/clear bottom plates using a Multidrop dispenser. After the cells were incubated at 37C for 5 hours, 23 nL of compounds dissolved in DMSO were transferred to the assay plate by a PinTool resulting in a 217-fold dilution. Incubate the plates for 16 hours at 37C, 5% CO2. Add 1 uL of 6X LiveBLAzer FRET B/G (CCF4-AM) Substrate Mixture to each well using a BioRAPTR dispenser and incubate the plates at room temperature for 2 hours. Measure fluorescence intensity at 460 and 530 nm emission and 405 nm excitation by an Envision detector. Data is expressed as the ratio of 460nm/530nm emissions. Add 4 uL of Cell-titer Glo to each well using BioRAPTR and incubate the plates at room temperature for […]. For cell viability readout that measures cytotoxicity, 4 ul/well of CellTiter-Glo reagent was added into the assay plates using a Flying Reagent Dispenser. After 30 min incubation at room temperature, the luminescence intensity in the plates was measured using a ViewLux plate reader.

SMILES | outcome | AC50
CCCCNC(=O)NS(=O)(=O)c1ccc(N)cc1 | inactive | –
c1ccc2c(c1)c1cccc3ccc4cccc2c4c31 | inactive | –
CC(C)C(C)(C)C(C)(C)C(C)(C)S | inactive | –
O=[N+]([O-])c1cc(C(F)(F)F)ccc1Cl | inactive | –
CN(C)C(=N)N=C(N)N | inactive | –
CC(C=O)Cc1ccc(C(C)C)cc1 (stereo not given) | inactive | –
CCCCNC(=O)NS(=O)(=O)c1ccc(C)cc1 | inactive | –
O=C[C@@H](O)[C@H](O)[C@H](O)CO | inactive | –
CC(C#N)(CCC(=O)O)N=NC(C)(C#N)CCC(=O)O (stereo not given) | inactive | –
CCCCCCCCCC=O | inactive | –
CC(C)(C)c1cc(CCC(=O)NN)cc(C(C)(C)C)c1O | inactive | –
Cc1ccc2ccccc2n1 | inactive | –
O=C1C(c2[nH]c3ccc(S(=O)(=O)O)cc3c2O)=Nc2ccc(S(=O)(=O)O)cc21 | inactive | –
CC(C)[C@H]1CC[C@@H](C)CC1=O | inactive | –
C=C(C)C(=O)Nc1ccc(Cl)c(Cl)c1 | inactive | –
OCC(CO)(CO)COCC(CO)(CO)CO | inactive | –
O=C1c2ccccc2C(=O)N1SC1CCCCC1 | inactive | –
CC(=O)[C@H]1CC[C@H]2[C@@H]3CC=C4C[C@@H](O)CC[C@]4(C)[C@H]3CC[C@]12C | inactive | –
CCCCCCCCCCCCCCCC(=O)O | inactive | –
C=CC(=O)NCOCC(C)C | inactive | –

SMILES | outcome | AC50
CCCCCC=CCC(=O)OC | inactive | –
CC1CCC(C(C)CS)CC1S (stereo not given) | inactive | –
CC[C@]12CCCN3CCc4c(n(c5ccccc45)[C@@](O)(C(=O)OC)C1)[C@@H]32 | inactive | –
COc1ccc(O)cc1 | inactive | –
Cc1ccc(O)c(C(C)(C)C)c1 | inactive | 42.9 µM (active)
NCCNCCN | inactive | –
CCCCCC(=O)OCCc1ccccc1 | inactive | –
Cc1ccc(C=O)s1 | inactive | –
CCCc1ccccc1O | inactive | –
COc1cccc(OC)c1 | inactive | –
OCCCCCO | inactive | –
CC(=O)C(=O)O | inactive | –
COCCCOc1ccnc(CS(=O)c2nc3ccccc3[nH]2)c1C (stereo not given) | inactive | –
OCCN1CCNCC1 | inactive | –
Cc1ccccc1C=O | inactive | –
O=C1CCc2ccccc2O1 | inactive | –
NC(N)=NC(=O)c1nc(Cl)c(N)nc1N | inactive | –
O=Cc1ccc(F)cc1 | inactive | –
NCCCCCCN | inactive | –
